Laboratory results as given in PubChem BioAssay (NCATS).
Records with an inconclusive call do not appear. A call without a number means that no potency is given here. Activity calls are given as the source filed them. Calls come from the whole dose curve; as a rule, active = well fitted inhibition curve with a large enough effect; inconclusive = small, poorly fitted or top-dose-only effect; inactive = flat fitted curve, though single readings scatter.

Target: DNA repair nuclease/redox regulator APEX1 (Homo sapiens) (UniProt P27695)
Sequence (P27695 whole entry, looked up): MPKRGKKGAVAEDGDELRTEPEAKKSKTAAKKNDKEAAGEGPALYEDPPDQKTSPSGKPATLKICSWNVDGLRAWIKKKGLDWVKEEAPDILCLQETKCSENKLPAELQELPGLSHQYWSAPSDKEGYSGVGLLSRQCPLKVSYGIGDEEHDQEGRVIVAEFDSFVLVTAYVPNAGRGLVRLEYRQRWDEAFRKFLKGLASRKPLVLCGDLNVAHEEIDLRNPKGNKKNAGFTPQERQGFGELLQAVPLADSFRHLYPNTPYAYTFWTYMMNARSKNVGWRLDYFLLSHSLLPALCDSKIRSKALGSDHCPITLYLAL
Assay: qHTS Validation Assay for Inhibitors of the Human Apurinic/apyrimidinic Endonuclease 1 (APE1) (AID 1705)
Conditions: purified APE1 endonuclease activity, fluorescence, titration; series mostly up to 57.1 µM
Description: Assay Provider: David M. Wilson, III, National Institute on Aging, NIH
Screening Center PI: Austin, C.P.
Screening Center: NIH Chemical Genomics Center [NCGC]
The apurinic/apyrimidinic endonuclease APE1 is the primary mammalian enzyme responsible for the removal of abasic (or AP) sites in DNA and functions centrally in the base excision DNA repair (BER) pathway. […] Thus, targeting APE1 could improve the efficacy of current treatment paradigms by promoting selective sensitization or protection of diseased and normal cells, respectively.
Inhibition of APE1 activity was screened by utilizing double-stranded short substrate containing tetrahydrofuran (THF) abasic site labeled with rhodamine-type fluorophore (TAMRA) at the 5'-end and with non-fluorescent Black Hole Quencher-2 (BHQ-2) at the opposing 3'-end. An increase in the fluorescence intensity due to incision of the abasic site by APE1 was used to measure the enzyme activity.
1. Substrate: 50 nM final concentration of TAMRA/BHQ-2 substrate dispensed throughout the plate.
2. Enzyme: […] nM APE1 final concentration in columns 1, 2, 5-48. Column 1 is neutral (100% activity)
3. Control: Pintool transfer of control inhibitor NSC-13755 to column 2 of all assay plates. Two-fold, 16 pt dilution in duplicate to produce final concentrations in the […] uM - […] nM range.
3. Buffer columns in columns 3 and 4 were used as negative control (no enzyme).
Three uL of enzyme were dispensed to 1536-well Greiner black solid bottom plates. Compounds (23 nL) were transferred via Kalypsys pintool. The plates were incubated for 15 min at room temperature, and then 1 uL of substrate solution was added to start the reaction. The plates were immediately transferred into ViewLux High-throughput CCD imager (Perkin-Elmer) in order to measure the reaction progress in kinetic mode (three reads every 60 seconds) using 525 nm excitation and 598 nm emission fluorescence protocol. The fluorescence intensity difference between the third and the first time points was used to compute reaction progress.
Potency is the fitted concentration of half-maximal effect.

Row | SMILES | Potency
1 | CO/N=C(\C(=O)N[C@@H]1C(=O)N2C(C(=O)O)=C(CSc3nc(=O)c(O)nn3C)CSC12)c1csc(N)n1 (stereo not given in full) | 2240 nM (active)
2 | S=C(S)N1CCCC1 | inactive
3 | Cc1ccc2c(c1)C(N1CCN(C)CC1)=Nc1cccnc1N2 | inactive
4 | NC(N)=[N+]1CCc2ccccc2C1 | inactive
5 | COC(=O)C(C)(N)Cc1ccc(O)cc1 (stereo not given) | inactive
6 | COc1ccccc1N1CCN(CCCCN2C(=O)c3ccccc3C2=O)CC1 | inactive
7 | NCCS(=O)O | inactive
8 | Nc1ccc(-c2ccc3ccccc3n2)cc1 | inactive
9 | COCc1nc2c([nH]1)c(=O)n(C)c(=O)n2CC(C)C | inactive
10 | COC(=O)C1=C(C)NC(C)=C([N+](=O)[O-])C1c1ccccc1C(F)(F)F (stereo not given) | inactive
11 | O=C(OCCN1CCOCC1)C1(c2ccccc2)CCCCC1 | inactive
12 | Nc1ncnc2c1c(-c1ccc(Oc3ccccc3)cc1)cn2C1CCCC1 | inactive
13 | CCCCC[C@H](CC(=O)NO)C(=O)N[C@H](C(=O)N1CCC[C@H]1CO)C(C)C | inactive
14 | OCC1NCC(O)C(O)C1O (stereo not given) | inactive
15 | CCC1(O)CC2CN(CCc3c([nH]c4ccccc34)[C@@](C(=O)OC)(c3cc4c(cc3OC)N(C=O)C3[C@]45CCN4CC=C[C@@](CC)([C@@H](OC(C)=O)[C@]3(O)C(=O)OC)[C@H]45)C2)C1 (stereo not given in full) | inactive
16 | COc1cc(C(O)C(=O)O)ccc1O (stereo not given) | inactive
17 | COc1cc([C@@H]2c3cc4c(cc3[C@H](O)C3COC(=O)[C@@H]32)OCO4)cc(OC)c1OC (stereo not given in full) | inactive
18 | O=c1[nH]c2cc(Cl)ccc2c(O)c1-c1ccc(Oc2ccccc2)cc1 | inactive
19 | N=C(N)c1ccccc1 | inactive
20 | N=S(=O)(O)Cc1noc2ccccc12 | inactive

Row | SMILES | Potency
21 | N=C(N)c1ccc(N)cc1 | inactive
22 | NC(=O)c1cc[n+](CC2=C(C(=O)O)N3C(=O)[C@@H](NC(=O)[C@@H](c4ccccc4)S(=O)(=O)[O-])[C@H]3SC2)cc1 | 14100 nM (active)
23 | CCN1C(=O)C=CC1=O | inactive
24 | O=C(O)C1=CCCNC1 | inactive
25 | CC[C@H](NC(=O)c1c(C)c(-c2ccccc2)nc2ccccc12)c1ccccc1 | inactive
26 | OC[C@H]1NC[C@@H](O)[C@@H]1O | inactive
27 | CC[N+](CC)(CC)CC(=O)Nc1c(C)cccc1C | inactive
28 | CC(N)=NCCCC[C@@H](N)C(=O)O | inactive
29 | NS(=O)(=O)c1cccc2c1c([N+](=O)[O-])cc1nc(O)c(O)nc12 | inactive
30 | C/C(=C\c1ccc(C(=O)O)cc1)c1ccc2c(c1)C(C)(C)CCC2(C)C | inactive
31 | CC(=O)/C(C)=N/O | inactive
32 | Oc1ccc(Cn2cc[nH]c2=S)cc1 | inactive
33 | CCCn1c(=O)c2c(ncn2C)n(CCC)c1=O | inactive
34 | C=CCN1CCc2c(cc(O)c(O)c2Br)[C@@H](c2ccccc2)C1 | inactive
35 | COc1ccc(-c2ccc(N)[n+](CCCC(=O)O)n2)cc1 | inactive
36 | CCOC(=O)C12CC1/C(=N/O)c1ccccc1O2 (stereo not given) | inactive
37 | CCn1c(=O)[nH]c2cc(Cl)c(Cl)cc21 | inactive
38 | O=C(O)c1cc2cc(F)ccc2[nH]1 | inactive
39 | O=C1Cc2c([nH]c3ccc(Br)cc23)-c2ccccc2N1 | inactive
40 | COc1cc(/C=C(\C#N)C(=O)c2ccc(O)c(O)c2)cc(I)c1O | 2240 nM (active)
